Results filed as inconclusive are left out. Calls of active or inactive are those of the source. How the source made its calls: active means hit-call score of the fitted dose curve at least 0.9, where 1 is the maximum; inconclusive means response in the unintended direction; inactive means score below 0.9.

Sequence of chicken Estrogen Receptor (ESR1), ESR1 (gene 396099) (P06212 whole entry, looked up): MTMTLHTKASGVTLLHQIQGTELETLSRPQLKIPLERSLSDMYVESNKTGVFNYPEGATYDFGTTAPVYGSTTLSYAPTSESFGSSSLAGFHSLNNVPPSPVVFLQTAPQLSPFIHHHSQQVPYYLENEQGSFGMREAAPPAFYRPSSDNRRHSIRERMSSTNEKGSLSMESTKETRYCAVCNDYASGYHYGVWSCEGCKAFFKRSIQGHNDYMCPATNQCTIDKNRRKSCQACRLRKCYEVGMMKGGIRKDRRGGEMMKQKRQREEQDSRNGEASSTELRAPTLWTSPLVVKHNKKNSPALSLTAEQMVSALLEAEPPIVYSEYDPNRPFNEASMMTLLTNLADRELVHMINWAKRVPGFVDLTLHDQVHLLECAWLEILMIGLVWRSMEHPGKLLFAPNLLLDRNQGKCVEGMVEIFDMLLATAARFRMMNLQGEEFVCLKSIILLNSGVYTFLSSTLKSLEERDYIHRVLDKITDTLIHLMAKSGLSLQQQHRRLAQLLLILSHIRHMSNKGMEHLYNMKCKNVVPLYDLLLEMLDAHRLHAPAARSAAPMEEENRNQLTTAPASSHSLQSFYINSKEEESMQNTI

This experiment has as its target chicken Estrogen Receptor (ESR1), ESR1 (gene 396099) (UniProt P06212). Nature of the experiment: ATG_chERa_XSP1: Attagene TRANS-FACTORIAL Multi-Species (XSP1) HepG2 Assay for chicken Estrogen Receptor (ESR1) (AID 2283779). The procedure:
ATG_XSP1_multi-species_TRANS is a cell-based, multiplexed assay created by modifying the existing Attagene TRANS-FACTORIAL system to include a panel of nuclear receptors from some or all the following species: human (Homo sapiens), mouse (Mus musculus), frog (Xenopus laevis), zebrafish (Danio rerio), chicken (Gallus gallus), and turtle (Chrysemys picta). The ECOTOX-FACTORIAL format uses HepG2, a human liver cell line, with measurements taken at 24 hours after chemical dosing in a 24-well plate. Xsp1 included 3 nM 6-alpha-fluorotestosterone to partially stimulate the androgen receptor.ATG_chERa_XSP1 is one of 29 assay components measured or calculated from the ATG_XSP1_multi-species_TRANS assay. It is designed to make measurements of mRNA induction, a form of inducible reporter, as detected with fluorescence intensity signals by Reverse transcription polymerase chain reaction (RT-PCR) and Capillary electrophoresis technology.The assay endpoint ATG_chERa_XSP1 was analyzed in the positive analysis fitting direction relative to DMSO as the negative control and baseline of activity. Using a type of inducible reporter, measures of mRNA for gain-of-signal activity can be used to understand the reporter gene at the transcription factor-level as they relate to the gene ER. Furthermore, this assay endpoint can be referred to as a primary readout, because this assay has produced multiple assay endpoints where this one serves a reporter gene function. To generalize the intended target to other relatable targets, this assay endpoint is annotated to the nuclear receptor intended target family, where the subfamily is steroidal.
Human liver HepG2 cells are transiently transfected with multiple reporter transcription units (MRTUs) in 6-well plates using FuGene 6 reagent (Roche; 3 ml FuGene/1 mg DNA). The MRTU constructs are regulated by a cis-regulating element (promoter). […] A major difference between the CIS and TRANS system is that in CIS activities of endogenous TFs are measured, whereas the TRANS assay evaluates changes in activities of exogenous, chimeric NR-Gal4 proteins. […] At the end of 24 hour incubation, total RNA was isolated using TriZol reagent (Invitrogen). The isolated RNA is then reverse-transcribed using oligo(dT) primer and Mo-MLV reverse transcriptase (Invitrogen) with DNAse I (Ambion) treatment for 30 min. The one-tenth of the produced cDNA was amplified by PCR using Taq DNA polymerase (Invitrogen) and two reporter sequence-specific primers. The PCR products were fluorescently labeled by primer extension with 6-arboxyfluorescein (6-FAM) 5'-labeled reporter sequence-specific primer (2 min at 95 C, 20 s at 68 C and 10 min at 72 C) and these products were digested with 5U of HpaI (New England Biolabs) for 2h at 37 C. The fragments were purified using Qiaquick PCR columns (Qiagen), analyzed on an ABI 3130xL genetic analyzer (Applied Biosystems) with peak positions identified by using a set of X-rhodamine (ROX)-labeled MapMarker1000 molecular weight standards (BioVentures). The raw capillary electrophoresis data was processed using Attagraph software (Attagene).
As for `CC(C)Oc1cc(-n2nc(C(C)(C)C)oc2=O)c(Cl)cc1Cl`, the AC50 is 27.2 µM (active).
Same read-out and setting: with `C#CCOS(=O)OC1CCCCC1Oc1ccc(C(C)(C)C)cc1` (stereo not drawn) the figure was 26.8 µM (active).
`CCCCC(CC)COC(=O)c1ccccc1C(=O)OCC(CC)CCCC` (stereo not drawn): the call was inactive.
On to `CCCCOC(=O)c1ccccc1C(=O)OCCCC`, for which the AC50 is 26.7 µM (active).
Turning to `COP(=S)(OC)Oc1nc(Cl)c(Cl)cc1Cl`, the AC50 is 27.8 µM (active).
Take `CCCC1COC(Cn2cncn2)(c2ccc(Cl)cc2Cl)O1` (stereo not drawn): the result was inactive.
In the case of `CON(C)C(=O)Nc1ccc(Cl)c(Cl)c1`, the AC50 is 27.3 µM (active).
Regarding `CO/C=C(/C(=O)OC)c1ccccc1Oc1cc(Oc2ccccc2C#N)ncn1`, the outcome was inactive.
On to `OC(c1ccc(Cl)cc1)(c1cncnc1)c1ccccc1Cl` (stereo not drawn), for which the AC50 is 2.36 µM (active).
Still for that read-out and setting: with `CCCN(CCC)c1c([N+](=O)[O-])cc(S(N)(=O)=O)cc1[N+](=O)[O-]` the figure was 16.2 µM (active).
Regarding `CC(C)(C)c1ccc(CSc2cnn(C(C)(C)C)c(=O)c2Cl)cc1`, the outcome was inactive.
For the compound `C=CC1(C)OC(=O)N(c2cc(Cl)cc(Cl)c2)C1=O` (stereo not drawn), the AC50 is 59.9 µM (active).
On the same count and under the same terms, with `COc1ccc(C(c2ccc(OC)cc2)C(Cl)(Cl)Cl)cc1` the figure was 1.97 µM (active).

Usually AC50 stands for the midpoint of the concentration-response curve, whichever way the signal moves.
